# A selection: hits, their analogues and other compounds. The true share with any hit is near 1.6%.
# p97 ATPase inh – blocks human p97 ATPase activity. actives 0.42% (n = 220,000). P55072. inhibition, % at 8 µM. recombinant p97 ATPase, Kinase-Glo ATP luminescence, 3 h; in the data active = inhibition above about 15%;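 note: 0% = DMSO vehicle and 100% = wells lacking enzyme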
# HSV replic up – HSV replication enhancement. actives 0.005% (n = 220,000). AID 1956. HSV replication augmentation in cells, fold increase. maximum fold increase; in the data active = maximum fold increase above about 1.5; inconclusive = no clear call, values can overlap the other calls; tested in PC3 cells
# Hsp70 act – switches on Hsp70 transcription; actives 0.04% (n = 200,000); HeLa Hsp70 promoter luciferase reporter, luminescence; scaled: vehicle 0, proteasome-inhibitor control 100%; AID 1203; activation, % at 10 µM;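 active = activation above the mean across all tested compounds plus 3 SD, cutoff set per campaign, cut at about 5.5% in these data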;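 note: 100% = MG132 at 30 µM as the positive control and 0% = DMSO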
# Redox H2O2 prof – compounds producing H2O2 with reducing agent – biochemical, NIH compound library profiling, artefact control for MLSCN library redox annotation, primary screen. actives 0.03% (n = 200,000). AID 878. DTT-dependent redox cycling H2O2, phenol red/HRP absorbance; 100% = 100 µM peroxide control, 0% = buffer. activation, % at 10 µM;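 active = activation of at least 50% relative to the plate's high and low controls in the primary single-dose screen; inactive = activation below 50%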;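 note: compound incubated with DTT at 0.8 mM final as the reducing agent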
# Wee1 stabilizer – human Wee1 degradation inhibition, primary screen | P30291 | HeLa Luc-Wee1K328M stability, luciferase luminescence; 100% = proteasome inhibitor MG132 effect | reporter increase, % at 5 µM | actives 1.2% (n = 220,000) | AID 1321;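 active = activation above the mean of all tested compounds plus 3 SD, set per screening run, cut at about 8.8% in these data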;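 note: cells exposed to compound for 20 h before luminescence read; 0% = DMSO alone and 100% = MG132 at 30 µM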
# Target sequence (P30291 whole entry K328M): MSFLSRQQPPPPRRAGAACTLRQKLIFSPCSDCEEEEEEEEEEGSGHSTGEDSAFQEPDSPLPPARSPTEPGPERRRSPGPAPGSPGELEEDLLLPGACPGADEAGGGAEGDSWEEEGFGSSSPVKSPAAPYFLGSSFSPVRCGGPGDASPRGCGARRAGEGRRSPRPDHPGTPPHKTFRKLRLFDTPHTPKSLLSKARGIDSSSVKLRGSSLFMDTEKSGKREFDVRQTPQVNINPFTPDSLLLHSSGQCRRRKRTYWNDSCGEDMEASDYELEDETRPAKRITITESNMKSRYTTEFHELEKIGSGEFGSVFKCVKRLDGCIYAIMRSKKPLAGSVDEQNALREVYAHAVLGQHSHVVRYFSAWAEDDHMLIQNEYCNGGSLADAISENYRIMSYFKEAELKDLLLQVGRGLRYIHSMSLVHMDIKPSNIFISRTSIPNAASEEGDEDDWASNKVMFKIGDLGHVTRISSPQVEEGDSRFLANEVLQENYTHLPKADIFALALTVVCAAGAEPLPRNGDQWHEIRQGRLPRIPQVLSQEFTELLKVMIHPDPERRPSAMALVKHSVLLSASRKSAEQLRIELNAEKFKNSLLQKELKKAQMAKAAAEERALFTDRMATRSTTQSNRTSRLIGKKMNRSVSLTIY
# Starred values were filed as active, the others as inactive; i = inactive; ? = inconclusive; . = not tested or not shown.
SMILES,p97 ATPase inh,HSV replic up,Hsp70 act,Redox H2O2 prof,Wee1 stabilizer
Cc1ccc(S(=O)(=O)n2[nH]c(=O)c(CCO)c2C)cc1,2,i,0,2,9.0*
O=C(c1cc(C(=O)c2ccco2)cc(C(=O)c2ccco2)c1)c1ccco1,-4,i,0,0,11*
O=C(OCc1nnc(-c2ccc(Cl)cc2)o1)C12CC3CC(CC(O)(C3)C1)C2,-6,i,0,-2,9.8*
CC(C)C1Nc2ccc(C(=O)O)cc2C2C=CCC21 (configuration not stated),5,?,0,0,-3
O=C(NN1CCOCC1)c1cc(-c2ccc(Br)cc2)nc2ccccc12,3,i,0,1,3
COc1ccc(NC(=O)CCl)cn1,25*,i,.,.,2
CCOC(=O)NC(=O)/C(N=Nc1ccc(C(F)(F)F)cc1)=C(\C)O,-1,i,0,-1,9.9*
CC(C)[C@H](NC(=O)c1ccco1)C(=O)OCC(=O)N1CCc2ccccc21,-8,i,0,0,1
O=C(COc1ccc([N+](=O)[O-])cc1)NCc1cccnc1,3,i,0,0,9.2*
C=CCn1c(SCC(=O)c2[nH]c(C)c(C(=O)OCC)c2C)nc2scc(-c3ccc(OC)c(OC)c3)c2c1=O,-9,i,0,-1,9.4*
CCOC(=O)c1cccc(COC(=O)c2cccc(-c3nnc(-c4ccccc4)o3)c2)c1,1,i,0,0,9.7*
CCN1CCN(CCNC(=O)c2ccc(/C=C3\Sc4ccccc4N(Cc4ccccc4F)C3=O)cc2)CC1,-8,i,0,0,-3
Cc1ccc2nc(NS(C)(=O)=O)sc2c1,4,i,0,-1,-2
Cc1nnc(NC(=O)c2ccc3c(c2)OCO3)s1,3,i,0,-1,11*
Cc1ccc(NC(=O)COC(=O)C2=COCCO2)cc1,1,i,0,1,-1
CCCCCOC(=O)c1c(N)n(CCOC)c2nc3ccccc3nc12,-6,i,0,-4,1
COCCCNC(=O)/C=C1\Sc2ccccc2N(Cc2ccccc2F)C1=O,1,i,0,0,9.7*
COc1cc(/C=C2\SC(=S)N(NC(=O)c3cccnc3)C2=O)ccc1O,6,?,.,.,-1
CN(C)C(=O)c1c2c(nc3ccccc13)CCCC2,7,i,0,-1,-3
COCCn1c(SCC(=O)Nc2cccc(OC)c2)nc2c(oc3ccccc32)c1=O,3,i,0,0,-5
O=C(/C=C/c1ccccc1)N1CCN(CCN2C(=O)c3cccc4cccc(c34)C2=O)CC1,2,i,0,0,9.8*
CN(C)c1ccc(C(=O)OCC(=O)c2cccs2)cc1,1,i,0,0,9.0*
CC1Cc2ccccc2N1C(=O)CSc1nn2c(=O)c(C(C)(C)C)nnc2s1 (configuration not stated),-4,i,0,1,10*
CCOC(=O)CSc1n[nH]c(=S)s1,15*,i,.,.,3
Nc1ccc2nc3n(c(=O)c2c1)CCC3,.,i,.,-2,.
SMILES,p97 ATPase inh,HSV replic up,Hsp70 act,Redox H2O2 prof,Wee1 stabilizer
O=c1oc2ccccc2cc1-c1ccc(O)cc1,3,i,0,0,4
CN(Cc1cccnc1)C(=O)CC1C(=O)NCCN1Cc1ccc(-c2ccccc2)cc1 (configuration not stated),6,i,0,-1,-2
Cc1ccc(/C=C/C(=O)c2ccccc2)cc1,-8,i,0,0,8.9*
CCN1CCCc2cc(CN(CCN3CCOCC3)C(=S)Nc3ccc(OC)c(Cl)c3)ccc21,3,i,0,0,10*
CSc1nc2ccc(NS(=O)(=O)c3c(Cl)cccc3Cl)cc2s1,-1,i,0,-1,-2
C1CCN(c2nc3nonc3nc2N2CCCCC2)CC1,-7,i,0,-1,10*
Cc1nn(C)c(C)c1NC(=O)c1ccnn1C,-2,i,0,-1,2
O=C(C[n+]1ccc(C(=O)NCc2ccccc2)cc1)c1ccc(OC(F)F)cc1,6,i,0,-1,1
Fc1ccc(N/N=C/C=C/c2ccccc2)c(F)c1,4,i,0,0,10*
CCCCn1c(SCC(=O)Nc2cccc(C)n2)nnc1-c1ccco1,0,i,0,3,9.1*
CN(C)S(=O)(=O)c1ccc(Cl)c(NC(=O)COC(=O)C2CSC3(C)CCC(=O)N23)c1 (configuration not stated),4,i,1,-1,1
CCOC(=O)c1ccc(NC(=O)Cn2nnc(-c3ccccc3F)n2)cc1,4,i,0,0,1
CS(=O)(=O)c1cnc2c(S(=O)(=O)c3ccccc3)cnn2c1N,1,i,0,-1,8.8*
Cc1cc(C(F)F)n2nc(C(=O)Nc3ccccc3Br)nc2n1,7,i,0,3,2
Cc1nn(Cc2c(F)c(F)c(F)c(F)c2F)c(C)c1NC(=O)c1cccc(COc2ccccc2Cl)c1,1,i,0,15,15*
COc1ccccc1N(C)S(=O)(=O)c1ccc(C(=O)Nc2nc(C)cs2)cc1,1,i,0,-2,4
CC(C)(C)OC(=O)NCCC(=O)N/N=C/c1cccc2nccnc12,-8,i,.,.,9.3*
COCCN(CCOC)S(=O)(=O)c1ccc(C(=O)Nc2nnc(C3CC3)o2)cc1,5,i,1,2,9.4*
CCO[C@H]1OC(C(N)=O)=C[C@@H](c2coc3ccccc3c2=O)[C@@H]1CCCO,2,i,0,0,9.2*
CCOc1ccc(NC(=O)CSc2nnc(N)s2)c([N+](=O)[O-])c1,1,i,0,3,9.8*
Cc1cccc(CN(C)CCc2ccccn2)c1,-4,i,0,0,1
NS(=O)(=O)c1ccc(Nc2nc(-c3ccc(O)cc3)cs2)cc1,7,i,0,3,1
N#C/C(=C/c1ccc(C(=O)O)cc1)C(=O)Nc1ccccc1,-5,i,0,-1,9.0*
Cc1nc2ccccc2nc1OCc1ccc([N+](=O)[O-])cc1,4,i,0,-1,10*
CCOc1ccc(-c2ccc(SCc3ccccn3)nn2)cc1,-1,i,0,0,-1
O=C(O)COn1c(-c2ccccc2)nc2ccc([N+](=O)[O-])cc21,-6,i,0,-1,11*
COCCCn1c(SCC(=O)NC(C)(C)C)nnc1-c1ccccc1,-5,.,0,1,-3
Cc1[nH]c2c(C)cccc2c1CCNC(=O)c1ccc2c(c1[N+](=O)[O-])C(=O)c1ccccc1C2=O,15*,i,0,-3,1
Cc1ccc(S(=O)(=O)N(CC(O)CN2C(=O)NC(C)(C)C2=O)c2cccc(C)c2)cc1 (configuration not stated),-3,i,.,.,2
O=c1ccc(=O)n(-c2ccccc2)[nH]1,4,i,.,.,2

# Source: PubChem (several laboratories)
